IL1B secr inh: qHTS for Inhibitors of Inflammasome Signaling: IL-1-beta AlphaLISA Primary Screen; activity change, % at 57.5 µM; AID 743279, 2014; THP-1 LPS/ATP IL-1B secretion, AlphaLISA, 16 h; stronger effect = lower value; 360,000 compounds, 4.7% hits; in the data active = activity change below about -50%; inconclusive = mostly about -30% to -49%
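THP-1 cells pretreated 1 hr with compounds (up to 57.5 uM final), then stimulated with LPS (250 ng/mL final) plus ATP (1.25 mM final); secreted IL-1B measured by AlphaLISA after 16 hr, decreased signal indicating inhibition.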
12-LOX inh: Primary qHTS assay for inhibitors of human arachidonate 12S-lipoxygenase (ALOX12): Round 2 | Polyunsaturated fatty acid lipoxygenase ALOX12 (Homo sapiens), P18054 | purified 12hLO, xylenol orange hydroperoxide absorbance | Potency, µM (titrated, usually from 108 µM), without a hit: at the top dose activity change, negative = inhibition, hits mostly inhibitors | 580,000 compounds, 1.1% hits | AID 1671190, 2021; also: potency is read from the fitted curve at half-maximal effect
Target sequence (P18054 whole entry, looked up): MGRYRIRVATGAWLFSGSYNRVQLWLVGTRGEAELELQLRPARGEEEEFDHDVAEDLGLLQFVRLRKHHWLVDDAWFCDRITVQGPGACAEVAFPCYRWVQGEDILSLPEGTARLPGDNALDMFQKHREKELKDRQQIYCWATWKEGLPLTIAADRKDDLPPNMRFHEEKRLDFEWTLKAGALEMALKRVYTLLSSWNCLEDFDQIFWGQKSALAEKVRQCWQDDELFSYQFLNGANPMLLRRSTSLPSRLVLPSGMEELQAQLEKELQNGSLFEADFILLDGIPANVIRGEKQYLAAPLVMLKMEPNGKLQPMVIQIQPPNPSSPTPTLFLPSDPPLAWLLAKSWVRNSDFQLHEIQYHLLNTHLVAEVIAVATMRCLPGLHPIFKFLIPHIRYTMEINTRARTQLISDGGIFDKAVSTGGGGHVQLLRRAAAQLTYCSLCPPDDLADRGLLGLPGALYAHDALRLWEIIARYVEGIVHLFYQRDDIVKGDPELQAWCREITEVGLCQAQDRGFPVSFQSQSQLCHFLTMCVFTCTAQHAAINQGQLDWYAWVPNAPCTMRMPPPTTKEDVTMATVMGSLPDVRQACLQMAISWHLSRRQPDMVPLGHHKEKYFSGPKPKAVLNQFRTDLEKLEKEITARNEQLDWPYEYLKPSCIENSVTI
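Purified human 12hLO (150 nM final) in 25 mM Hepes, 0.01% Triton X-100, pH 7.0 was preincubated 15 min at room temperature with compound. Then 40 uM arachidonic acid was added, 30 min. Hydroperoxide was read by Fe-XO absorbance ratio 573/405 nm.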
TDP1 cell noCPT: qHTS for Inhibitors of human tyrosyl-DNA phosphodiesterase 1 (TDP1): qHTS in cells in absence of CPT; DT40 Tdp1-/- hTDP1 cells, no CPT, ATP luminescence, 48 h; Potency, µM (highest dose often 46.2 µM), without a hit: at the highest dose activity change, negative = growth inhibition, hits mostly inhibitors; 420,000 compounds, 15% hits; AID 686978, 2013; also: potency is read from the fitted curve at half-maximal effect; nearly all actives have a fitted effect of over 55% in size
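A cellular qHTS used chicken DT40 cells lacking endogenous Tdp1 but carrying stably transfected human TDP1. Compounds were applied without camptothecin, and cell growth kinetics were judged by ATP-dependent luminescence after ≥48 hr.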
HT1080-NT tox: qHTS for induction of synthetic lethality in tumor cells producing 2HG: qHTS for the HT-1080-NT fibrosarcoma cell line; 360,000 compounds, 1.6% hits; Potency, µM (highest dose often 46.1 µM), without a hit: at the highest dose activity, negative = less viability, most hits filed as cytotoxic; HT-1080-NT fibrosarcoma viability, CellTiter-Glo ATP luminescence, 48 h;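 also: NT is the 2HG producing partner of a matched IDH1 knockdown line; potency is read from the fitted curve at half-maximal effect; 0% = DMSO-treated cells and -100% = media-only wells without cells; nearly all actives have a fitted effect of over 55% in size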
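Fibrosarcoma NT cells, 750 per well in 5% FBS RPMI, were exposed to compound for 48 hours. Viability: CellTiter-Glo luminescence.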
HT1080 IDH1KD tx: qHTS for induction of synthetic lethality in tumor cells producing 2HG: qHTS for the HT-1080-IDH1KD cell line; HT-1080 IDH1 knockdown viability, ATP luminescence, 48 h; Potency, µM (titrated, usually from 46.1 µM), without a hit: at the highest dose activity, negative = toxicity, actives largely listed as cytotoxic; 360,000 compounds, 2% hits; AID 686971, 2013;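 also: potency is read from the fitted curve at half-maximal effect; 0% = DMSO wells and -100% = cell-free medium wells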
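Viability of IDH1-knockdown HT-1080 fibrosarcoma cells was assessed by CellTiter-Glo after 48 h at 37 °C with titrated compound; concentration-effect curves were classified by fit quality and response size.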
TDP1 cell CPT: qHTS for Inhibitors of human tyrosyl-DNA phosphodiesterase 1 (TDP1): qHTS in cells in presence of CPT; 420,000 compounds, 12% hits; Potency, µM (doses to about 46.2 µM), inactives show at the top dose activity change, negative = growth inhibition, hits mostly inhibitors; chicken DT40 Tdp1-/-;hTDP1 cells + 20 nM CPT, ATP luminescence, 48 h; also: potency is read from the fitted curve at half-maximal effect; nearly all actives have a fitted effect of over 55% in size
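Cell growth measured by CellTiter-Glo luminescence after a minimum 48 h, 37 C compound exposure with 20 nM CPT in Tdp1-knockout DT40 cells stably expressing hTDP1, seeded 400/well; qHTS titration format.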
* marks the source's active call; other numbers are inactive results; [ ] = dose if it differs, or a comment. Shown is part of a subset that was picked to be rich in hits. Unless noted, calls follow the shape of the dose curve; as a rule, active = well fitted curve in the direction sought with a large enough effect; inconclusive = small, poorly fitted or top-dose-only effect, or another doubt; inactive = no such curve, though single readings can be large; an effect the other way counts as inactive or inconclusive. Unless noted, % is scaled to controls: 0 for no effect and ±100 for the full control effect.

Results for CCCCNC(=O)C[C@@H]1C[C@@]2(C(=O)OC)CC(C)(C)CC=C2N(Cc2ccccc2)C1=O ?
IL1B secr inh: -28; 12-LOX inh: -6%; TDP1 cell noCPT: inconclusive; HT1080-NT tox: -16%; HT1080 IDH1KD tx: -1%; TDP1 cell CPT: inconclusive

How did O=C(O)C1OC(Oc2c(-c3ccc(O)c(O)c3)oc3cc(O)cc(O)c3c2=O)C(O)C(O)C1O (stereo unspecified) do in these assays?
IL1B secr inh: 24; TDP1 cell noCPT: 13µM*; HT1080-NT tox: 0%; HT1080 IDH1KD tx: 6%; TDP1 cell CPT: inconclusive

Results for COc1cccc(C(=O)NCCS(=O)(=O)NC(C)CCc2ccccc2)c1 (stereo unspecified) ?
IL1B secr inh: -4; 12-LOX inh: -16%; TDP1 cell noCPT: 6.5µM*; HT1080-NT tox: 3%; HT1080 IDH1KD tx: 3%; TDP1 cell CPT: inconclusive

How did O=C(Nc1ccc(NC(=O)c2cc([N+](=O)[O-])ccc2N2CCOCC2)cc1)c1cccs1 do in these assays?
IL1B secr inh: inconclusive; 12-LOX inh: 3%; TDP1 cell noCPT: inconclusive; HT1080-NT tox: -8%; HT1080 IDH1KD tx: -13%; TDP1 cell CPT: inconclusive

Results for CN1CC(=O)N(c2cccc(F)c2)Cc2c1ncnc2N1CCC(F)CC1 ?
12-LOX inh: 4%[6.33 µM]

What do the screens show for `CCN(c1ccc(OC)cc1)S(=O)(=O)c1cc(-c2cc(C)no2)ccc1C`?
12-LOX inh: -4%

Results for Cc1ccc(C(O)c2ncc(-c3ccc4ccccc4c3)[nH]2)cc1F (stereo unspecified) ?
IL1B secr inh: 0; 12-LOX inh: inconclusive; TDP1 cell noCPT: 18µM*; HT1080-NT tox: -19%; HT1080 IDH1KD tx: -15%; TDP1 cell CPT: 29µM*

How did CCCN(CCC)S(=O)(=O)c1ccc(NC(=O)Cn2cnc3c2c(=O)n(C)c(=O)n3C)cc1 do in these assays?
12-LOX inh: 4%

How did NC(=S)Nc1ccc(F)cc1F do in these assays?
IL1B secr inh: 5; 12-LOX inh: 125%; TDP1 cell noCPT: 0%; HT1080-NT tox: 11%; HT1080 IDH1KD tx: -1%; TDP1 cell CPT: 14%

Results for COCCn1nnnc1C(c1cccs1)N1CCN(c2nc3ccccc3s2)CC1 (stereo unspecified) ?
IL1B secr inh: -17; 12-LOX inh: 7%[57.4 µM]; TDP1 cell noCPT: 23µM*; HT1080-NT tox: -1%; HT1080 IDH1KD tx: -18%; TDP1 cell CPT: inconclusive

Results for O=C(CC1CC2CCC1C2)Nc1nc(-c2ccccn2)cs1 (stereo unspecified) ?
IL1B secr inh: 91; 12-LOX inh: -20%; TDP1 cell noCPT: 6.5µM*; HT1080-NT tox: -2%; HT1080 IDH1KD tx: -26%; TDP1 cell CPT: inconclusive

What do the screens show for `Cc1ccc(-c2nc3ccccc3[nH]2)cc1NC(=S)NC(=O)c1ccccc1Br`?
IL1B secr inh: -56*; 12-LOX inh: 9%; TDP1 cell noCPT: 15µM*; HT1080-NT tox: -5%; HT1080 IDH1KD tx: -15%; TDP1 cell CPT: inconclusive

Results for Cc1ccc(C)c2sc(N3CCN(C(=O)C(C)(C)C)CC3)nc12 ?
12-LOX inh: -18%; TDP1 cell noCPT: inconclusive; TDP1 cell CPT: inconclusive

How did CCOC(=O)[C@]12CCC=C1N(Cc1ccc(Cl)cc1Cl)C(=O)[C@H](CC(=O)NCC1CCCCC1)C2 do in these assays?
IL1B secr inh: inconclusive; 12-LOX inh: -19%; TDP1 cell noCPT: inconclusive; HT1080-NT tox: inconclusive; HT1080 IDH1KD tx: inconclusive; TDP1 cell CPT: inconclusive

Results for O=C(CSc1nc(-c2ccc(F)cc2)[nH]c1-c1ccc(F)cc1)Nc1ccc2c(c1)OCO2 ?
12-LOX inh: -27%; TDP1 cell noCPT: 23µM*; TDP1 cell CPT: 16µM*

Results for Cc1cccc(Nc2nc(N)nc(CSc3nccc(C)n3)n2)c1 ?
IL1B secr inh: -27; 12-LOX inh: 0%; TDP1 cell noCPT: -7%; HT1080-NT tox: 3%; HT1080 IDH1KD tx: 2%; TDP1 cell CPT: -1%

What do the screens show for `CCOC(=O)N1CCN(S(=O)(=O)c2cc(OCC(=O)NC3CCCCC3)c(C)cc2Cl)CC1`?
IL1B secr inh: -25; 12-LOX inh: -38%; TDP1 cell noCPT: 4%; HT1080-NT tox: -3%; HT1080 IDH1KD tx: -7%; TDP1 cell CPT: 2%

Results for COc1cc2ncnc(Nc3cccc(Br)c3)c2cc1OC ?
12-LOX inh: inconclusive; TDP1 cell noCPT: inconclusive; TDP1 cell CPT: 17µM*

Results for CCC(=O)N1CCN(c2nc3c(s2)CC(C(=O)Nc2ccc(OC)c(F)c2)CC3)CC1 (stereo unspecified) ?
12-LOX inh: 25µM*

What do the screens show for `CC(=O)Nc1ccc(C)cc1-c1nnc(SCC(=O)Nc2ccc(Cl)c(Cl)c2)[nH]c1=O`?
12-LOX inh: -23%

What do the screens show for `O=C1C(Nc2ccccc2)=C(NS(=O)(=O)c2ccccc2)C(=O)c2ccccc21`?
IL1B secr inh: -9; 12-LOX inh: 1%; TDP1 cell noCPT: inconclusive; HT1080-NT tox: -17%; HT1080 IDH1KD tx: -14%; TDP1 cell CPT: -29%

Results for CC(C)N(C(=O)CSc1nc2ccc(Cl)cc2[nH]1)c1ccccc1 ?
12-LOX inh: inconclusive; TDP1 cell noCPT: 23µM*; TDP1 cell CPT: inconclusive

What do the screens show for `CCc1ccc(CNC(=O)c2ccc3nc(SCc4ccc(F)cc4)n(C)c3c2)cc1`?
12-LOX inh: -19%; TDP1 cell noCPT: 21µM*; TDP1 cell CPT: 15µM*

Results for CCSc1nnc(NC(=O)CSc2nc(CC)nc3c2c(=O)n(C)c(=O)n3C)s1 ?
IL1B secr inh: -6; 12-LOX inh: 33%; TDP1 cell noCPT: 15µM*; HT1080-NT tox: -2%; HT1080 IDH1KD tx: 1%; TDP1 cell CPT: 16µM*

How did COc1ccc(-c2noc(CC3CCN(C(=O)c4ccccc4OC)CC3)n2)cc1 do in these assays?
12-LOX inh: 38%

What do the screens show for `CCOC(=O)C1=CCN(S(=O)(=O)c2ccccc2C)C1c1cccc(Br)c1` (stereo unspecified)?
IL1B secr inh: 42; 12-LOX inh: -5%; TDP1 cell noCPT: 21µM*; HT1080-NT tox: inconclusive; HT1080 IDH1KD tx: inconclusive; TDP1 cell CPT: inconclusive

Bioassay records: PubChem, National Center for Advancing Translational Sciences (NCATS)
